Test results published in PubChem BioAssay AID1159580 (chemical genetic matrix, 2015).
Hit rate of the full screen: of about 5,500 compounds, about 2,000 (36%) were called active. Not shown: some 18% with an inconclusive outcome. No stated cut-off is given here; in the data, active means normalized growth mostly below about 0.91 (no sharp cut-off); inconclusive means no clear call, values can overlap the other calls; inactive means mostly above about 0.92. Some of the results follow.

Assay: chemical genetic growth profiling, strain panel (AID 1159580);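 further: tested at 20 µM; growth read once vehicle control cultures reached saturation at 30 °C; 1 = growth at the plate median or of vehicle wells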
Settings: growth OD

Measured: normalized growth

CC(C(=O)O)c1ccc(C(=O)c2cccs2)cc1 (stereo not drawn)
inactive: S. cerevisiae deletion strains, locus YKL009W, strain mrt4, stronger effect = lower value 1.02 | S. cerevisiae deletion strains, locus YKL068W, stronger effect = lower value 1.01 | S. cerevisiae deletion strains, locus YKL085W, strain MDH1 (second series), stronger effect = lower value 0.983 | S. cerevisiae deletion strains, locus YKL085W, strain MDH1, stronger effect = lower value 0.983 | S. cerevisiae deletion strains, locus YKL160W, strain elf1, stronger effect = lower value 0.992 | S. cerevisiae deletion strains, locus YKL190W, strain CNB1, stronger effect = lower value 1 | S. cerevisiae deletion strains, locus YKR001C, strain vps1, stronger effect = lower value 1.01 | S. cerevisiae deletion strains, locus YKR026C, strain gcn3, stronger effect = lower value 0.987 | S. cerevisiae deletion strains, locus YKR091W, strain srl3, stronger effect = lower value 1.01 | S. cerevisiae deletion strains, locus YLL001W, strain dnm1, stronger effect = lower value 0.995 | S. cerevisiae deletion strains, locus YLL026W, stronger effect = lower value 0.99 | S. cerevisiae deletion strains, locus YLL041C, strain sdh2, stronger effect = lower value 0.996 | S. cerevisiae deletion strains, locus YLR027C, strain aat2, stronger effect = lower value 1.01 | S. cerevisiae deletion strains, locus YLR039C, strain RIC1, stronger effect = lower value 1.01 | S. cerevisiae deletion strains, locus YLR058C, strain SHM2, stronger effect = lower value 1.01 | S. cerevisiae deletion strains, locus YLR102C, strain apc9, stronger effect = lower value 1.01 | S. cerevisiae deletion strains, locus YLR113W, strain HOG1, stronger effect = lower value 0.968 | S. cerevisiae deletion strains, locus YLR221C, strain rsa3, stronger effect = lower value 0.991 | S. cerevisiae deletion strains, locus YLR258W, strain gsy2, stronger effect = lower value 1 | S. cerevisiae deletion strains, locus YLR262C, strain YPT6 (second series), stronger effect = lower value 0.951 | S. cerevisiae deletion strains, locus YLR262C, strain YPT6, stronger effect = lower value 1 | S. cerevisiae deletion strains, locus YLR268W, strain sec22, stronger effect = lower value 1.01 | S. cerevisiae deletion strains, locus YLR320W, strain mms22, stronger effect = lower value 1 | S. cerevisiae deletion strains, locus YLR330W, strain CHS5, stronger effect = lower value 0.999 | S. cerevisiae deletion strains, locus YLR342W, strain FKS1 (second series), stronger effect = lower value 1 | S. cerevisiae deletion strains, locus YLR342W, strain FKS1, stronger effect = lower value 1 | S. cerevisiae deletion strains, locus YLR357W, strain rsc2, stronger effect = lower value 0.967 | S. cerevisiae deletion strains, locus YLR370C, strain arc18, stronger effect = lower value 0.998 | S. cerevisiae deletion strains, locus YLR371W, strain rom2, stronger effect = lower value 1.02 | S. cerevisiae deletion strains, locus YLR384C, strain iki3, stronger effect = lower value 1.01 | S. cerevisiae deletion strains, locus YLR418C, strain cdc73, stronger effect = lower value 1.03 | S. cerevisiae deletion strains, locus YML016C, strain PPZ1, stronger effect = lower value 1.01 | S. cerevisiae deletion strains, locus YML032C, strain rad52, stronger effect = lower value 1.02 | S. cerevisiae deletion strains, locus YML120C, strain ndi1, stronger effect = lower value 1 | S. cerevisiae deletion strains, locus YML124C, strain tub3, stronger effect = lower value 1.02 | S. cerevisiae deletion strains, locus YMR058W, strain fet3, stronger effect = lower value 1.02 | S. cerevisiae deletion strains, locus YMR078C, strain ctf18, stronger effect = lower value 1.02 | S. cerevisiae deletion strains, locus YMR125W, strain sto1, stronger effect = lower value 0.976 | S. cerevisiae deletion strains, locus YMR129W, stronger effect = lower value 0.985 | S. cerevisiae deletion strains, locus YMR205C, strain PFK2, stronger effect = lower value 0.965 | S. cerevisiae deletion strains, locus YMR223W, strain ubp8, stronger effect = lower value 1.02 | S. cerevisiae deletion strains, locus YMR231W, strain pep5, stronger effect = lower value 0.991 | S. cerevisiae deletion strains, locus YMR263W, strain SAP30, stronger effect = lower value 1 | S. cerevisiae deletion strains, locus YMR307W, strain GAS1, stronger effect = lower value 0.997 | S. cerevisiae deletion strains, locus YNL067W, strain RPL9B, stronger effect = lower value 1 | S. cerevisiae deletion strains, locus YNL071W, strain lat1, stronger effect = lower value 1 | S. cerevisiae deletion strains, locus YNL153C, strain GIM3, stronger effect = lower value 1 | S. cerevisiae deletion strains, locus YNL183C, strain NPR1, stronger effect = lower value 0.949 | S. cerevisiae deletion strains, locus YNL209W, strain ssb2, stronger effect = lower value 1.01 | S. cerevisiae deletion strains, locus YNL233W, strain BNI4, stronger effect = lower value 1 | S. cerevisiae deletion strains, locus YNL248C, strain rpa49, stronger effect = lower value 1.02 | S. cerevisiae deletion strains, locus YNL250W, strain rad50, stronger effect = lower value 1.01 | S. cerevisiae deletion strains, locus YNL271C, strain bni1, stronger effect = lower value 1.02 | S. cerevisiae deletion strains, locus YNL298W, strain CLA4, stronger effect = lower value 1.02 | S. cerevisiae deletion strains, locus YNL307C, strain MCK1, stronger effect = lower value 1.02 | S. cerevisiae deletion strains, locus YNL322C, strain KRE1 (second series), stronger effect = lower value 0.994 | S. cerevisiae deletion strains, locus YNR049C, strain mso1, stronger effect = lower value 0.998 | S. cerevisiae deletion strains, locus YNR052C, strain pop2, stronger effect = lower value 1.01 | S. cerevisiae deletion strains, locus YOL006C, strain TOP1, stronger effect = lower value 0.978 | S. cerevisiae deletion strains, locus YOL012C, strain htz1 0.883 | S. cerevisiae deletion strains, locus YOL147C, strain pex11, stronger effect = lower value 1.01 | S. cerevisiae deletion strains, locus YOR001W, strain rrp6, stronger effect = lower value 1.01 | S. cerevisiae deletion strains, locus YOR061W, strain CKA2, stronger effect = lower value 1.01 | S. cerevisiae deletion strains, locus YOR069W, strain VPS5, stronger effect = lower value 1 | S. cerevisiae deletion strains, locus YOR070C, strain gyp1, stronger effect = lower value 1 | S. cerevisiae deletion strains, locus YOR080W, strain dia2, stronger effect = lower value 0.988 | S. cerevisiae deletion strains, locus YOR083W, strain WHI5, stronger effect = lower value 1 | S. cerevisiae deletion strains, locus YOR106W, strain vam3, stronger effect = lower value 0.995 | S. cerevisiae deletion strains, locus YOR136W, strain idh2, stronger effect = lower value 1.02 | S. cerevisiae deletion strains, locus YOR144C, strain elg1, stronger effect = lower value 1.02 | S. cerevisiae deletion strains, locus YOR184W, strain ser1, stronger effect = lower value 1.02 | S. cerevisiae deletion strains, locus YOR231W, strain MKK1, stronger effect = lower value 0.993 | S. cerevisiae deletion strains, locus YOR265W, strain rbl2, stronger effect = lower value 0.992 | S. cerevisiae deletion strains, locus YOR270C, strain vph1, stronger effect = lower value 0.997 | S. cerevisiae deletion strains, locus YOR290C, strain snf2, stronger effect = lower value 1.01 | S. cerevisiae deletion strains, locus YOR316C, strain cot1, stronger effect = lower value 1.02 | S. cerevisiae deletion strains, locus YPL051W, strain arl3, stronger effect = lower value 0.989 | S. cerevisiae deletion strains, locus YPL055C, strain LGE1, stronger effect = lower value 1.02 | S. cerevisiae deletion strains, locus YPL078C, strain atp4, stronger effect = lower value 0.983 | S. cerevisiae deletion strains, locus YPL106C, strain sse1, stronger effect = lower value 0.979 | S. cerevisiae deletion strains, locus YPL240C, strain hsp82, stronger effect = lower value 0.992 | S. cerevisiae deletion strains, locus YPL256C, strain CLN2, stronger effect = lower value 1.02 | S. cerevisiae deletion strains, locus YPR119W, strain clb2, stronger effect = lower value 1.01 | S. cerevisiae deletion strains, locus YPR141C, strain kar3, stronger effect = lower value 1.01 | S. cerevisiae deletion strains, locus YPR163C, strain tif3, stronger effect = lower value 1.02 | S. cerevisiae deletion strains, locus YPR167C, strain met16, stronger effect = lower value 1.02 | S. cerevisiae deletion strains, strain wtn01, stronger effect = lower value 1.01 | S. cerevisiae strains, strain wild type, stronger effect = lower value 1
